Measured values from article PMC4336329 (PLoS ONE, 2015).
The campaign covered roughly 310,000 compounds. About 14,000 (4.5%) showed an effect of 50% or more. The effect is printed as a negative number. Shown is part of a subset that was picked to be rich in strong results.

What follows are molecules tested against human ether-à-go-go-related gene (hERG) potassium channel (human, UniProt Q12809) (assay: primary screen, population patch clamp on CHO cells stably expressing hERG; higher = less effect of the substance).
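Further: peak tail current of the secondary pulse compared with the same well before compound.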

human ether-à-go-go-related gene (hERG) potassium channel, sequence (Q12809 whole entry, looked up): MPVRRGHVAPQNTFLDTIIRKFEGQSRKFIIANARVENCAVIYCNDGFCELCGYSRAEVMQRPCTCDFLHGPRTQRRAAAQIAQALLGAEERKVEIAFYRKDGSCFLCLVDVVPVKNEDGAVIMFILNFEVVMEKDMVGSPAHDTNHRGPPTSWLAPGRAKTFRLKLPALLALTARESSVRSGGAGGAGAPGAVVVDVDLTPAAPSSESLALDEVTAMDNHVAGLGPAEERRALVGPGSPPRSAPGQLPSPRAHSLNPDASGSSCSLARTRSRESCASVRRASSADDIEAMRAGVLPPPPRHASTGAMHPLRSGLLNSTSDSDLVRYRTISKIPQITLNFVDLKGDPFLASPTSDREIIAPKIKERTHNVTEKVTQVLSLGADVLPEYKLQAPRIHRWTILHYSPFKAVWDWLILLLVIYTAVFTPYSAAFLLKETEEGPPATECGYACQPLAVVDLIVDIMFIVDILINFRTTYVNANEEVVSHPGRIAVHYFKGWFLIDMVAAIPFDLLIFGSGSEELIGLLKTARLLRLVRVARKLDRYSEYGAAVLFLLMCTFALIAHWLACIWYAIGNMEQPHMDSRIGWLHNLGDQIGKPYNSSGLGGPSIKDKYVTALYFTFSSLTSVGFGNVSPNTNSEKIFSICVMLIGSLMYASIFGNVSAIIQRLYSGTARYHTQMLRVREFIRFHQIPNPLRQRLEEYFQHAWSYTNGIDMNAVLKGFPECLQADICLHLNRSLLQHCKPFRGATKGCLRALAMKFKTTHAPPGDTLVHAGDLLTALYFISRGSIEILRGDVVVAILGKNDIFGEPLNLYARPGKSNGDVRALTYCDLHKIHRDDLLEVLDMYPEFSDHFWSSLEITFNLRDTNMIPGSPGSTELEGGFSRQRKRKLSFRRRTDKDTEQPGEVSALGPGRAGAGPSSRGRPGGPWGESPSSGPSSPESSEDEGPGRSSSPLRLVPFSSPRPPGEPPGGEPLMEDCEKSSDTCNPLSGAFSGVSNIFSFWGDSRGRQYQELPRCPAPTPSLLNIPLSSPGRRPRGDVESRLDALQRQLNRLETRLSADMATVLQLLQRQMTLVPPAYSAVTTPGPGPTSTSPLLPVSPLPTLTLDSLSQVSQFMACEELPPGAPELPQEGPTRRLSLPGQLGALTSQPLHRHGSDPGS

SMILES	hERG current change (%, negative = inhibition) at 10uM
Cc1ccc2c(c1)cc(CN(Cc1cccnc1)C(=O)c1ccccc1)c1nnnn12	-78%
Cc1nn(-c2ccc(F)cc2)c(Cl)c1C(=O)OC(C)C(=O)N(C)C1CCCCC1 (stereo not drawn)	-59%
Cc1ccc(NC(=O)c2c3c(nc4ccccc24)CCC3)cc1	2.86%
O=S(=O)(Nc1ccccc1)c1ccc2c(c1)CCO2	11%
O=c1c(C=NCc2cccnc2)c(C(F)(F)F)[nH]n1-c1nc2ccccc2s1	9.04%
Cn1cc(/C=C2\SC(=S)N(NC(=O)c3ccccc3)C2=O)c2ccccc21	10.6%
CCCN(CCC)CC(C)(C)NS(=O)(=O)c1ccc(Cl)cc1	-17.1%
CC(C)Cc1ccc(CN2CCCC(NC(=O)c3cccc(-n4cnnc4)c3)C2)cc1 (stereo not drawn)	-81%
CCOc1ccc(C2c3[nH]c4ccccc4c3C[C@H]3C(=O)N(C4CCN(Cc5ccccc5)CC4)CC(=O)N23)cc1OC (stereo partly drawn)	-5.25%
Cc1cc(C)c(NC(=O)COC(=O)C2CCCCC2)c(C)c1	4.87%
Cc1cccc(CCNC(=O)CCS(=O)(=O)c2ccc(Br)cc2)c1	8.8%
CCOc1ccc(S(=O)(=O)N2CCCCC2)cc1NC(=O)CSCc1c(C)noc1C	-39.5%
O=c1c2ccccc2nc(SCCN2CCOCC2)n1CCc1ccccc1	-15.4%
Cc1cc(C)c2c(=O)n(CC(=O)NCCCN3CCN(c4ccccc4F)CC3)sc2n1	-55.3%
C/C(CC(=O)NCc1ccco1)=N\NC(=O)c1ccc(Cl)cc1Cl	8.44%
c1ccc(C(c2ccccc2)c2noc(CN3CCN(C4CCCC4)CC3)n2)cc1	-70.1%
Cc1coc2cc3oc(=O)c(CCC(=O)N4CCC(C(=O)O)(c5ccccc5)CC4)c(C)c3cc12	0.933%
COc1ccccc1C(=O)Nc1ccnn1C1CCN(C(=O)C2CCOC2)CC1 (stereo not drawn)	-35.9%
CN(C)CCCNCCCNC(=O)/C=N/O	10.2%
COc1ccc(/C=N/NC(=O)CCN2CCN(c3ccccc3)CC2)c(OC)c1OC	-3.73%
CCc1ccc(NC(=O)Nc2ccc3c(c2)N(C)C(=O)CS3)cc1	7.64%
CNC(=O)c1csc(-c2ccc(Cl)cc2)n1	-4.29%

SMILES	hERG current change (%, negative = inhibition) at 10uM
Cc1ccc(NC(=S)N2CCCC2)cc1Cl	11.5%
CN1CCN(C2=Cc3ccc(Cl)cc3Sc3ccc(F)cc32)CC1.CS(=O)(=O)O.O	-14.8%
CCn1c(C)nc2c(=O)oc3ccccc3c21	-9.57%
CC(=O)Nc1nc2ccccc2n1CCN1CCOCC1	0.217%
COC(=O)c1ccc(C(=O)OC)c(NC(=O)C2CC2)c1	-68.9%
Cc1ccc(S(=O)(=O)N/N=C\c2ccc3c(c2)OCO3)cc1C	-11.8%
Clc1ccc(Cn2cccc2C2=NCCO2)cc1	4.69%
O=C(O)C1C2CCC(C2)C1C(=O)NCc1ccccn1 (stereo not drawn)	16.1%
CCN(Cc1nc2cc(OC)c(OC)cc2c(=O)[nH]1)C(=O)c1ccc(S(=O)(=O)N(C)C)cc1	4.07%
COc1ccccc1C(=O)NCCC(=O)NCC(c1ccco1)N1CCCC1 (stereo not drawn)	13.7%
CCN1CCN(C(=O)/C(C#N)=C/c2ccc(OC(F)F)cc2)CC1.Cl	-74.3%
O=C(Nc1ccc(-c2nnc(-c3ccccc3)o2)cc1)C1CCCO1 (stereo not drawn)	-13.3%
COc1cccc(C(=O)N2CCN(C3CCCCC3)CC2)c1.O=C(O)C(=O)O	-13.5%
O=C(NCc1ccco1)c1ccc(COCC(F)(F)C(F)F)cc1	-13.6%
Cc1[nH]n(-c2ccccc2)c(=O)c1CCO	13.7%
Cc1cccc(OCc2nnc(SCC(=O)O)n2Cc2ccccc2)c1	28.1%
CC(C)(C)c1[nH]nc2c1C(C1C=CCCC1)C(C#N)=C(N)O2 (stereo not drawn)	-11%
CN(C(=S)Nc1ccc(Oc2ccccc2)cc1)c1ccc(O)cc1	-6.93%
Cn1c(N=Nc2ccccc2)nc2ccccc21	4.08%
O=C(c1ccncc1)N1CCCC(N2CCN(c3ccc(F)cc3)CC2)C1 (stereo not drawn)	-44.6%
COc1ccc(NC(=O)[C@H](NC(=O)[C@@H]2Cc3ccccc3CN2)c2ccccc2)cc1	-50.3%
CCCCN(CCCC)c1ccc(C(=O)c2ccccc2C(=O)O)c(O)c1	-75.2%

SMILES	hERG current change (%, negative = inhibition) at 10uM
COc1ccc(NC(=O)c2cn(-c3ccccc3)nc2SC)cc1	-8.55%
C/C(=N/NC(=O)c1ccc(Br)o1)c1cccc(NC(=O)c2ccc(F)cc2)c1	-58.9%
O=C(NC(Cc1c[nH]c2ccccc12)C(=O)O)c1cccs1 (stereo not drawn)	18.6%
O=C(CCN1CCN(C(c2ccccc2)c2ccccc2)CC1)N/N=C/c1ccc(O)cc1	-54.8%
COc1cccc(NC(=O)CN(C)CC(=O)c2c(N)n(Cc3ccccc3)c(=O)n(C)c2=O)c1	-8.12%
COc1ccccc1N1CCN(C(=O)CCC(=O)N2CCN(c3ccc(F)cc3)CC2)CC1	-17%
COC(=O)c1c(NC(=O)CCCC(=O)O)sc2c1CCCCC2	12.2%
CCOC(=O)N1CCN(c2nc(-c3cccs3)nc3ccccc23)CC1	-1.74%
CCOC(=O)C1(Cc2ccccc2)CCN(Cc2ccc(COC)o2)CC1	-19.1%
CCOc1cc(NS(=O)(=O)c2ccc(NC(C)=O)cc2)c(OCC)cc1NC(=O)C(C)C	10.3%
COc1ccc(C(=S)N2CCOCC2)cc1OC(=O)c1ccc([N+](=O)[O-])cc1	-63%
CCC(=O)NCCn1c(C)cc2ccccc21	-0.267%
Cc1ccc(C(=O)C2CCN(CC(=O)Nc3ccccc3C)CC2)cc1	-68.9%
O=C1CC(c2ccccc2)c2ccccc21 (stereo not drawn)	8.78%
O=C(Cc1ccc(Cl)cc1)N1CCN(c2ccccc2)CC1	-12.2%
Cc1cccc(NC(=S)Nc2ccc3cn[nH]c3c2)c1	1.96%
COc1cc(C(=O)N(CCc2ccccc2)C2=CC3CCC(C2)N3C)cc(OC)c1OC.Cl.O (stereo not drawn)	-29.2%
CCCCOc1ccccc1N1CCN(CCCN2C(=O)C3CCCN3C2=O)CC1.Cl (stereo not drawn)	-56.7%
Cc1ccc(OC(=O)CCc2c(C)nc3ncnn3c2C)cc1	-8.47%
COc1ccc(CN(CC(=O)NCc2ccccc2)C(=O)CCC(=O)Nc2cc(C)ccn2)cc1	-17.2%
O=C(CSc1ccc2nnc(-c3ccncc3)n2n1)NCc1ccco1	-25.8%
Cc1cccc2sc(N(CCN(C)C)C(=O)c3cc(Cl)sc3Cl)nc12.Cl	-22.7%

SMILES	hERG current change (%, negative = inhibition) at 10uM
Cc1ccc(S(=O)(=O)N(Cc2cccc(Cl)c2)C(=O)N2CCN(C)CC2)cc1	9.85%
O=C(CCSc1nnc(-c2ccncc2)o1)Nc1ccccc1Cl	-10.9%
CN1CCN(c2ccc(S(=O)(=O)N3CCCCC3)cc2NC(=O)/C=C/c2ccc(OC(F)F)cc2)CC1	-39.2%
COC(=O)c1c(C(=O)OC)c2n(c1C)CCS2	3.54%
COc1cc(NC(=O)c2ccccc2)ccc1NC(=O)c1cc2ccccc2o1	25.8%
Cc1cccc(OCCOC(=O)C2CCN(S(=O)(=O)c3cccs3)CC2)c1	6.58%
COCC(=O)N1CCC(Oc2ccc(C(=O)NCCCC3CCCC3)cc2)CC1	-71.5%
Brc1cc2c(cc1Br)OCCOCCOCCOCCO2	-76.5%
CCN(C(=O)COC(=O)C1CCN(S(=O)(=O)c2ccc(C)c(C)c2)CC1)C1CCS(=O)(=O)C1 (stereo not drawn)	-7.82%
CCOC(=O)c1c(NC(=O)C(C)NCc2ccco2)sc2c1CCC(C)C2.O=C(O)C(=O)O (stereo not drawn)	-4.23%
C=CCNCCOc1c(C)cc(C)cc1Cl.O=C(O)C(=O)O	-21.2%
CCC(CC)C(=O)Nc1nnc(S(=O)(=O)N2CCc3ccccc32)s1	17.9%
COc1cccc(-c2cnc(OC(C)(C)C)nc2OC(C)(C)C)c1	14.7%
NC(=O)Cn1c(=O)n(CCCC(=O)NC2CCN(Cc3ccccc3)CC2)c(=O)c2ccccc21	-6.48%
O=C(N/C(=C/c1ccccc1)C(=O)N1CCCCC1)c1ccc(Br)o1	-7.64%
CCCS(=O)(=O)N1CCC(C(=O)NCCN2CCCC2)CC1	-7.65%
COc1ccc(Cl)cc1N/C(N)=N/c1nc(C)cc(C)n1	-84.2%
Cc1nc(-c2ccc(Cl)cc2)sc1C1(C)CC(c2ccc(OC(F)(F)F)cc2)=NO1 (stereo not drawn)	10.3%
O=C1C(c2ccc(F)cc2)N(C2CCCCC2)C(=O)CN1C1CCCC1 (stereo not drawn)	-34.1%
CC1(C)NC(=O)N(CC(=O)NNC(=O)c2ccccc2F)C1=O	3.42%
Cc1cc(Cl)c2oc(C(=O)N3CCC(O)(c4ccccc4)CC3)c(C)c2c1	8.87%
